# Screens (PubChem BioAssay)
# Mcl1-Bid inh = disrupts binding of human Mcl-1 to Bid peptide. AID 1021. inhibition, % at 21.7 µM. TR-FRET Mcl-1/Bid-Dy647 peptide binding, 1536-well. Q07820. actives 0.97% (n = 220,000);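 active = compounds that cut the binding signal by more than half at the single screening dose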;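 also: His-tagged Mcl-1 with europium anti-His antibody binding Bid BH3 peptide; 0% = Mcl-1 plus peptide wells and 100% = peptide-only wells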
# Target sequence (Q07820 whole entry, looked up): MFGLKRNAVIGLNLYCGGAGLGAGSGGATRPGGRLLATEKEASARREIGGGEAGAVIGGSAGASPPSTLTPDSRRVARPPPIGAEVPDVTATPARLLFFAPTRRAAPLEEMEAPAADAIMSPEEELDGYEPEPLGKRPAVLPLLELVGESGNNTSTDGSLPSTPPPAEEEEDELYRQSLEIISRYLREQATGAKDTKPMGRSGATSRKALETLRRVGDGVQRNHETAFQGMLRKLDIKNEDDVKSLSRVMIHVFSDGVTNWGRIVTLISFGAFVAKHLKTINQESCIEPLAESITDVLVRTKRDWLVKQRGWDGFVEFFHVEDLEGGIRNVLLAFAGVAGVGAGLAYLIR
# Mcl1 Noxa PPI = Mcl-1/Noxa interaction inhibition; Q07820; inhibition, % at 21.7 µM; TR-FRET Mcl-1/Noxa peptide binding, 2 h; actives 1.5% (n = 220,000);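 active = compounds that cut the protein-peptide binding signal by more than 50% relative to plate controls in a single-dose test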;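 also: His-tagged Mcl-1 with rhodamine Noxa BH3 peptide and terbium anti-His antibody; 0% = Mcl-1 plus Noxa peptide wells and 100% = peptide-only wells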
# eIF4E 4G PPI = eIF4E/eIF4G interaction inhibition in translation initiation | P63073+Q04637 | TR-FRET eIF4E-eIF4GI(517-606) binding, 2 h | inhibition, % at 21.7 µM | actives 0.37% (n = 220,000);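 also: 0% = full FRET control wells and 100% = background wells lacking eIF4GI fragment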
# Mcl-1 Bim block = inhibitors of Bim-Mcl-1 interaction, human. inhibition, % at 10 µM. Q07820. Bead-based flow cytometry, Bim peptide-Mcl-1 binding. AID 1009. actives 0.1% (n = 190,000); in the data active = inhibition above about 40%;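 also: 0% = no compound tracer wells and 100% = peptide blocker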
# 14-3-3 Bad inh = disrupts binding of bovine 14-3-3 zeta to phospho-Bad peptide | TR-FRET 14-3-3zeta/Dy647-pBad peptide displacement, 1 h | P63103 | inhibition, % at 21.7 µM | actives 0.71% (n = 220,000) | AID 781;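 active = inhibition above about 70%, limit read from the data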;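 also: 0% = full 14-3-3 plus peptide FRET controls and 100% = background without 14-3-3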
# Target sequence (P63103 whole entry, looked up): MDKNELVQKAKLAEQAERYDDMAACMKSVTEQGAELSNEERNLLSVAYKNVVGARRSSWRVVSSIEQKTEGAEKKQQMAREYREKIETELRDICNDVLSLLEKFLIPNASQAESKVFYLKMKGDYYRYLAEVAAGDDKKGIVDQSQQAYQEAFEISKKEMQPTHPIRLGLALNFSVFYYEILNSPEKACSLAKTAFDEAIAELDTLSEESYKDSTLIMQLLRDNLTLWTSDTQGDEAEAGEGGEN
# NCF1 inh = p47phox (human) inhibition | p47phox/p22phox peptide binding, fluorescence polarization, 2 h | inhibition, % at 24.7 µM | P14598 | actives 0.53% (n = 220,000) | AID 1274;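 also: 0% = p47phox with labelled peptide and 100% = labelled peptide alone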
# Active calls of the source: *; x = no result shown; ! = not confirmed by another sample; [ ] = remark or other dose. The list is not random: actives were taken first. Their share in the collection is about 3.4%.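 The calls were made as follows, unless noted: active = inhibition above about 30% (limit read from the data); inactive = the rest.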
SMILES,Mcl1-Bid inh,Mcl1 Noxa PPI,eIF4E 4G PPI,Mcl-1 Bim block,14-3-3 Bad inh,NCF1 inh
CN(C)c1ccc(/C=N/NC(=O)c2cccc(C(=O)N/N=C/c3ccc(N(C)C)cc3)n2)cc1,45,82*,-5,5,9,2
CCOc1ccccc1C(=O)NC1CC2CCCC(C1)N2Cc1nnnn1Cc1ccco1 (stereo not given),-25,4,-3,-2,8,-10
O=c1cc(COc2ccccc2[N+](=O)[O-])nc2sccn12,-21,41,-2,x,1,-4
CCn1ccnc1CNC(=O)CC1C(=O)NCCN1Cc1ccc(OC)cc1OC (stereo not given),-34,-3,-3,x,-6,2
COc1ccc(N(CC(=O)NCc2ccccc2)C(=O)CCC(=O)Nc2cc(C)ccn2)c(OC)c1,-67,26,88*,x,0,-2
CCN(CC)c1ccc(NC(=S)NCC2CCCO2)cc1 (stereo not given),-31,8,2,-2,-10,-8
CCOc1ccc(/C=N/n2cc(-c3ccccc3)[nH]c2=S)cc1,-19,53*,-1,-9,5,2
Cc1cc2nc(CSc3ccc(Cl)cc3)cc(=O)n2[nH]1,-40,-7,4,0,-15,-7
COc1ccccc1CC(=O)NNS(=O)(=O)c1ccc([N+](=O)[O-])cc1,-57,6,-1,0,-4,0
Oc1c(/C=N/c2ccccn2)sc2ccccc12,49,76*,7,x,-9,-83
O=C(Cc1csc(Nc2nc(=S)[nH]c3ccccc23)n1)NCc1ccc(Cl)cc1,56*,4,6,2,25,-9
O=C(N/N=C\c1ccc(Cl)s1)C1COc2ccccc2O1 (stereo not given),2,-20,-5,x,1,-9
Cc1nc2c(C)cccc2cc1C(=O)N/N=C/c1ccc(C(=O)O)cc1,-20,-6,-3,1,87*,-8
O=C(O)c1cccc(-c2ccc(/C=c3/sc4nc5ccccc5n4c3=O)o2)c1,33,89*,39*,x,68,-106
O=c1[nH]c(SCc2cccc(Cl)c2)nc2[nH]ncc12,-5,1,0,-2,-5,-13
Cc1c(OCC(F)(F)F)ccnc1CS(=O)c1nc2ccccc2[nH]1 (stereo not given),5,70*!,1,-10,-19,-1
CC1(C)NC(=O)N(CC(O)COC2CCCCC2)C1=O (stereo not given),8,3,-3,-3,2,41*
CC(C)(C)CC(=O)O/N=C(\N)c1ccncc1,82*,5,2,-5,0,11
COC(=O)Cc1c(C(=O)OC)nnn1-c1ccc(OC(F)(F)F)cc1,3,4,-6,-2,5,-6
COc1cccc(Nc2nc(-c3cccc(N4C(=O)c5ccccc5C4=O)c3)cs2)c1,0,31,-6,0,84*,-13
Cc1csc(N/N=C/c2ccc(O)c([N+](=O)[O-])c2)n1,-70,55*,15,-1,1,-23
O=C(CN1C(=O)CC(c2ccccc2)S(=O)(=O)c2ccccc21)N1CCCC1 (stereo not given),-33,11,-2,1,-9,-4
CCOc1ccc(C(=O)Nc2nnn(CC)n2)cc1,-49,-8,-7,62*,-1,-25
Cc1ccc(N=Nc2ccc(O)c(/C=N\NC(=O)c3ccc(N)cc3)c2)cc1C,-23,86*,-25,-1,85*[fluorescence artefact?],-6
O=C(Nc1nccs1)c1cc2sccc2n1Cc1ccc(F)cc1,3,-52,0,0,-4,4
SMILES,Mcl1-Bid inh,Mcl1 Noxa PPI,eIF4E 4G PPI,Mcl-1 Bim block,14-3-3 Bad inh,NCF1 inh
O=[N+]([O-])c1cc(Br)c(O)c(C=Nc2ccc(N3CCOCC3)cc2)c1,-47,35,12,2,-19,6
CC1=C(C(N)=O)C(c2ccc(Cl)cc2)NC(=O)N1 (stereo not given),-14,5,4,-3,-10,-12
Cc1cc(OCC(=O)Nc2ccccc2F)nc(C(C)C)n1,-11,-5,-3,-2,-4,-7
COC(=O)c1cc(C(=O)OC)cc(N2C(=O)CC(NNC(=O)c3ccc(C)cc3)C2=O)c1 (stereo not given),-20,2,2,-4,3,130*
COc1cc(/C=C2/SC(=S)N(C)C2=O)ccc1OC(=O)c1ccco1,-4,24,-1,-5,3,-50
COc1cc(/C=N/Nc2nc(-c3ccc(S(=O)(=O)N(C)C)cc3)cs2)ccc1O,-99,29,44*,x,5,-13
COC(=O)[C@@]1(Cc2ccccc2)[C@H]2c3cc(C(=O)N4CCCC4)n(CCSCCO)c3C[C@H]2CN1C(=O)c1ccccc1,-13,101*,4,-2,-6,-14
O=C(NC12CC3CC(CC(C3)C1)C2)OCCNC1CCCCC1,-14,6,0,x,3,-1
COCCn1cc(C(=O)N2CCC(C)CC2)c2c3ccccc3n(C)c2c1=O,95*,15,10,2,18,-3
O=C(COc1ccccc1C(=O)c1cnn(-c2ccccc2)c1)Nc1ccccc1,6,24,0,0,84*[fluorescence artefact?],2
CN(CCO)c1nc(N)c2c(N)nc3c(c2c1C#N)CC(=O)N3C1CCCC1,-23,46,3,3,-11,-8
COc1ccc(Cn2cnc([N+](=O)[O-])c2)cc1[N+](=O)[O-],0,2,1,x,99*,1
Cc1ccccc1NC(=O)C1c2ccccc2Oc2ccccc21,-8,14,-1,-4,0,-13
Cc1ccc([N+](=O)[O-])cc1N=Cc1ccc(Br)s1,-19,0,2,0,74*,-13
CCOC(=O)C1(CCc2ccccc2)CCN(C(=O)CN2C(=O)CSC2=O)CC1,-16,-17,0,-1,-3,10
Cc1cc(-c2nn3c(-c4ccccc4)nnc3s2)c2ccccc2n1,-4,12,13,-5,-5,-10
CCCn1c(/N=C/c2ccccc2O)nc2ccccc21,-20,7,0,-5,0,-8
C=CCn1c(=S)[nH]c2sc3c(c2c1=O)CCC3,-56,56*,-1,-4,9,-5
CCOc1ccc(C(C)=O)cc1N1C(=O)C2C3C=CC(O3)C2C1=O (stereo not given),8,63*,9,0,2,-5
O=C(O)c1cc(C(=O)O)cc(-c2ccc(/C=c3/sc4nc5ccccc5n4c3=O)o2)c1,-32,54*,3,1,51,-43
Cc1ccc(CSC2=Nc3ccccc3C3=NC(=O)CN23)cc1,-10,6,5,-1,-17,-12
O=C(NCCC1=CCCCC1)C(=O)NCc1ccncc1,-19,10,-1,2,-6,0
